Results filed as inconclusive are left out. Active and inactive are the calls of the source. The call rests on the fitted dose curve; in most records, active means well fitted curve in the direction sought with a large enough effect; inconclusive means small, poorly fitted or top-dose-only effect, or another doubt; inactive means no such curve, though single readings can be large; an effect the other way counts as inactive or inconclusive.

Assay [1] in a line: S16 Schwann cell PMP22 intronic element firefly luciferase assay (AID 624032). Further: nearly all actives have a fitted effect of over 30% in size. In outline: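 Luciferase reporter of PMP22 intronic-element expression in stably transfected S16 rat Schwann cells, read by ONE-Glo luminescence after 24 h compound exposure at 37 C. Activity scaled between DMSO (0%) and positive-control PTC124; concentration-effect curves quality-classified.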
For assay [2], the system named is ATS189. As to the kind of experiment: qHTS profiling for inhibitors of Plasmodium falciparum proliferation (AID 504749). Further: nearly all actives have a fitted effect of over 60% in size. Further: potency means the concentration at half of the fitted maximal effect. The conditions noted are these: P. falciparum in erythrocytes, SYBR Green DNA, 72 h; series mostly up to 28.7 µM. In outline:
(§1)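 Three-day growth assay of blood-stage parasites in erythrocytes (0.3% parasitemia, 2.5% hematocrit) at 37 C, 5% CO2, quantified by SYBR Green DNA staining after overnight detergent lysis.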

Assay [3] concerns C2A. The description is as above. The settings on record: P. falciparum in erythrocytes, SYBR Green DNA, 72 h; series mostly up to 28.7 µM. In outline:
as §1

The test system of assay [4] is CP185. The assay is described as above. The settings on record: P. falciparum in erythrocytes, SYBR Green DNA, 72 h; series mostly up to 28.7 µM. In outline: as §1
The test system of assay [5] is CP191. Described as above. The settings on record: P. falciparum in erythrocytes, SYBR Green DNA, 72 h; series mostly up to 28.7 µM. In outline: as §1
Assay [6] concerns CP203. The description is as above. The settings on record: P. falciparum in erythrocytes, SYBR Green DNA, 72 h; series mostly up to 28.7 µM. In outline:
as §1

The subject of assay [7] is CP237. The assay is described as above. The conditions noted are these: P. falciparum in erythrocytes, SYBR Green DNA, 72 h; series mostly up to 28.7 µM. The method, boiled down:
as §1

Assay [8] concerns CP238. Described as above. The conditions noted are these: P. falciparum in erythrocytes, SYBR Green DNA, 72 h; series mostly up to 28.7 µM. The method, boiled down: as §1
Assay [9] concerns CP250. The description is as above. The settings on record: P. falciparum in erythrocytes, SYBR Green DNA, 72 h; series mostly up to 28.7 µM. In outline: as §1
The subject of assay [10] is CP266. The description is as above. The conditions noted are these: P. falciparum in erythrocytes, SYBR Green DNA, 72 h; series mostly up to 28.7 µM. In outline: as §1
In assay [11] the test system is CP286. The assay is described as above. The conditions noted are these: P. falciparum in erythrocytes, SYBR Green DNA, 72 h; series mostly up to 28.7 µM. The method, boiled down: as §1
Assay [12] deals with CP297. The assay is described as above. The settings on record: P. falciparum in erythrocytes, SYBR Green DNA, 72 h; series mostly up to 28.7 µM. The method, boiled down: as §1
Assay [13] deals with CP305. The assay is described as above. The conditions noted are these: P. falciparum in erythrocytes, SYBR Green DNA, 72 h; series mostly up to 28.7 µM. The method, boiled down:
as §1

Assay [14] has as its system DIV30. The description is as above. The settings on record: P. falciparum in erythrocytes, SYBR Green DNA, 72 h; series mostly up to 28.7 µM. In outline: as §1
In assay [15] the test system is Dd2. The assay is described as above. The conditions noted are these: P. falciparum in erythrocytes, SYBR Green DNA, 72 h; series mostly up to 28.7 µM. In outline:
as §1

The subject of assay [16] is ECU. The assay is described as above. The conditions noted are these: P. falciparum in erythrocytes, SYBR Green DNA, 72 h; series mostly up to 28.7 µM. The method, boiled down:
as §1

Assay [17] deals with ICS. Described as above. The conditions noted are these: P. falciparum in erythrocytes, SYBR Green DNA, 72 h; series mostly up to 28.7 µM. The method, boiled down: as §1
Assay [18] concerns PC15. The assay is described as above. The conditions noted are these: P. falciparum in erythrocytes, SYBR Green DNA, 72 h; series mostly up to 28.7 µM. In outline:
as §1

The subject of assay [19] is CP215. The description is as above. The settings on record: P. falciparum in erythrocytes, SYBR Green DNA, 72 h; series mostly up to 28.7 µM. The method, boiled down:
as §1

`O=[N+]([O-])OC1CO[C@H]2C(O[N+](=O)[O-])COC12` (stereo partly drawn): the Potency result in assay [1], in assay [2], in [3], in [4], in assay [5] and in [6] was “inactive” each time. Besides, the Potency entry in assay [7], in assay [8], in assay [9], in assay [10], in [11] and in assay [12] was “inactive” each time. The Potency entry in assay [13], in assay [14], in assay [15], in [16], in assay [17] and in [18] was “inactive” each time.
With `CC(=O)O[C@H]1C[C@H](O[C@H]2[C@@H](O)CC(O[C@H]3[C@@H](O)C[C@H](O[C@H]4CC[C@@]5(C)[C@H](CC[C@@H]6[C@@H]5CC[C@]5(C)[C@@H](C7=CC(=O)OC7)CC[C@]65O)C4)O[C@@H]3C)O[C@@H]2C)O[C@H](C)[C@H]1O[C@@H]1O[C@H](CO)[C@@H](O)[C@H](O)[C@H]1O` (stereo partly drawn), the Potency result in assay [2], in assay [3], in assay [4], in assay [19], in [8] and in assay [9] was “inactive” each time. Besides, the Potency result in [10], in assay [11], in assay [12], in assay [13], in assay [14] and in [15] was “inactive” each time. Moreover, the Potency result in assay [16] and in assay [17] was “inactive” throughout.
As for `CC(=O)Oc1ccc2c3c1OC1[C@@H](OC(C)=O)C=C[C@H]4[C@H](C2)N(C)CC[C@]314` (stereo partly drawn), the Potency entry in assay [1], in [2], in assay [3], in [4], in assay [5] and in assay [6] was “inactive” each time. The Potency result in assay [19], in assay [7], in assay [8], in [9], in assay [10] and in assay [11] was “inactive” each time. In addition, the Potency entry in assay [12], in assay [13], in assay [14], in assay [15], in assay [16] and in [17] was “inactive” in each case. In addition, in assay [18], the Potency entry was “inactive”.
Regarding `CCCN1CCCC2Cc3nc(N)ncc3CC21` (stereo not drawn), the Potency result in assay [1], in [2], in assay [3], in assay [4], in [5] and in assay [6] was “inactive” in each case. Also, the Potency result in assay [19], in assay [7], in [8], in assay [9], in assay [10] and in assay [11] was “inactive” in each case. Moreover, the Potency result in [12], in [13], in assay [14], in [15], in [16] and in assay [17] was “inactive” in each case. Moreover, in assay [18], the Potency result was “inactive”.
As for `C#CCN1CC(=O)N(COC(=O)[C@@H]2[C@@H](C=C(C)C)C2(C)C)C1=O`, the Potency entry in assay [2], in assay [3], in [4], in [5], in [6] and in assay [7] was “inactive” throughout. Further, the Potency entry in assay [8], in assay [9], in assay [11], in [13], in assay [14] and in [15] was “inactive” each time. In addition, the Potency entry in [16], in [17] and in [18] was “inactive” throughout.
Take `Nc1nc(O)c(-c2ccccc2)o1`: the Potency entry in assay [1], in assay [2], in assay [3], in assay [4], in [5] and in assay [6] was “inactive” in each case. Moreover, the Potency result in assay [19], in assay [7], in assay [8], in assay [9], in assay [11] and in [12] was “inactive” each time. For the same molecule, the Potency result in assay [13], in [14], in [15], in assay [16], in assay [17] and in [18] was “inactive” throughout.
Consider `COC(=O)C1C(OC(=O)c2ccccc2)CC2CCC1N2C` (stereo not drawn), for which the Potency result in assay [1], in assay [2], in assay [3], in [4], in assay [5] and in assay [6] was “inactive” each time. Also, the Potency result in assay [19], in [7], in assay [8], in assay [9], in assay [10] and in assay [11] was “inactive” in each case. Moreover, the Potency result in assay [12], in assay [13], in assay [14], in assay [15], in assay [16] and in assay [17] was “inactive” in each case. Also, in [18], the Potency entry was “inactive”.
Turning to `CCN(CC)C(=O)N[C@@H]1C=C2c3cccc4[nH]cc(c34)C[C@H]2N(C)C1`, the Potency result in assay [1], in [6], in [19] and in [10] was “inactive” each time. Also, the Potency is 8.49 µM (active) in [14], 14.1 µM (active) in assay [15] and 8.91 µM (active) in assay [17].
`O=C1CC2OCC=C3CN4CCC56c7ccccc7N1C5[C@H]2[C@H]3C[C@H]46` (stereo partly drawn) (tested in a mixture with another compound): the Potency entry in assay [1], in assay [2], in [3], in assay [4], in [5] and in assay [7] was “inactive” each time. The Potency result in assay [8], in assay [9], in assay [10], in assay [12] and in assay [18] was “inactive” throughout.
`CN(C)[C@@H](Cc1ccccc1)c1ccccc1`: the Potency result in [1], in assay [2], in [3], in assay [4], in [5] and in assay [6] was “inactive” in each case. Further, the Potency entry in [19], in [8], in assay [9], in [10], in assay [11] and in assay [13] was “inactive” throughout. The Potency result in [14], in assay [16], in assay [17] and in assay [18] was “inactive” each time. Moreover, the Potency is 8.91 µM (active) in assay [7] and 10 µM (active) in [15].

The values above are taken from PubChem BioAssay (NCATS).
